# Bioassay records: PubChem, Broad Institute
# Compounds with a hit are over-represented: about 4% of the library has one in this group of screens.
# EBV LMP1 NFkB: EBV LMP1-driven NF-kappaB luciferase reporter inhibitors, primary screen, cell-based, luminescence, single point | LMP1-induced NF-kappaB luciferase reporter cells | inhibition, % at 12.5 µM | 350,000 tested, 0.69% active | AID 504558, 2011; in the data active means inhibition above about 41%
# Statin myotox sup: suppressors of statin myotoxicity in C2C12 myotubes, primary screen, cell-based, single point, plate reader; C2C12 myotubes + simvastatin, ATP luminescence, 48 h; scaled: DMSO 0, geranylgeraniol control 100; rescue of ATP level, % at 7.49 µM; 330,000 tested, 0.78% active; AID 602340, 2012;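 active means mean ATP rescue above about 67%, or every replicate alone reaching that limit, limit read from the data, passing the limit was not always enough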;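 further: myotubes were challenged with 10 µM simvastatin during compound exposure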
# MITF TRPM1 inh: inhibitors of MITF-dependent TRPM1 promoter reporter, primary screen, cell-based, SK-MEL-5, single point, luciferase; SK-MEL-5 TRPM1 promoter luciferase, 24 h; 330,000 tested, 0.83% active; inhibition, % at 12.5 µM; AID 488899, 2010;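 active means mean inhibition across replicates of 60% or more, whatever share of single replicates reaches that level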
# MITF TRPM1 HTS: activators of MITF-driven TRPM1 promoter reporter, primary screen, cell-based, SK-MEL-5, luciferase, single point; SK-MEL-5 TRPM1-promoter luciferase, 24 h; % of positive control, neutral wells = 0; activation, % at 12.5 µM; 300,000 tested, 0.75% active; AID 588334, 2011;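 active means mean activation of at least 80% with every replicate also reaching 80%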
# esBAF inh: Bmi1 luciferase reporter increase in mESCs, primary screen, esBAF inhibitor project, mouse ES cells, Bmi1 luciferase knock-in, single point; 24 h; 100% = twice the neutral-well signal; reporter increase, % at 12.5 µM; 350,000 tested, 2% active; in the data active means activation above about 40%;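 further: a rise in the Bmi1 reporter signal indicates esBAF inhibition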
# Wnt act: Wnt/beta-catenin pathway activators, primary screen, cell-based, plate reader, single point. 300,000 tested, 1.2% active. AID 743398, 2014. Wnt/beta-catenin reporter cell assay, activator. activation, % at 9.35 µM; in the data active means activation above about 30%, passing the limit was not always enough
# A number is an active result; i = inactive; ? = inconclusive; nt = no result shown.
SMILES,EBV LMP1 NFkB,Statin myotox sup,MITF TRPM1 inh,MITF TRPM1 HTS,esBAF inh,Wnt act
COc1cccc(/C=N/NC(=O)c2cc3cc([N+](=O)[O-])ccc3s2)c1O,64,nt,77,i,nt,i
CC(=O)Nc1sc2c(c1-c1nc3ccccc3s1)CCN(C(C)C)C2,78,i,77,i,i,nt
O=C(CCn1c(SCC(=O)NCc2ccco2)nc2ccccc2c1=O)NCCc1ccccc1,i,102,i,i,i,i
Fc1ccc(CNC(=S)Nc2ccccc2Cl)cc1,i,nt,i,i,nt,nt
CCOC(=O)C1=C(C)N(C)C(=O)NC1c1c(C)nn(-c2ccc(C)cc2)c1Cl (stereo unspecified),i,nt,i,i,nt,nt
C=CCN=C1S/C(=C\N(C)C)C(=O)N1S(=O)(=O)c1ccc(C)cc1,i,i,i,i,i,i
C[C@@H]1CN([C@H](C)CO)C(=O)c2cc(NC(=O)Cn3cnnn3)ccc2O[C@@H]1CN(C)Cc1ccc(C(=O)Nc2ccccc2N)cc1,nt,105,nt,nt,i,nt
COc1ccc(CNC(=O)C(NC(C)=O)C(=O)Nc2ccc(OC)cc2)cc1 (stereo unspecified),i,i,i,i,i,i
Cc1ccc(OCC(=O)NNC(=S)NC(=O)C2CCCCC2)c(C)c1,45,i,i,i,i,nt
C#CCOCCOCCOCCNc1nc(N2CCN(C(=O)CCCCCCCCCCNC(=O)Cn3cc(C[C@@H](C)O)nn3)CC2)nc(N2CCN(C(=O)CCCCCCCCCCNC(=O)[C@H](CCCCN)n3cc(C[C@@H](C)CC)nn3)CC2)n1,i,i,83,i,i,nt
C=CCc1ccc(OCc2ccc(C(=O)Nc3ccc(NC(C)=O)cc3)o2)c(OC)c1,i,i,i,i,46.8,i
COc1ccc(NC(=O)CSc2nc(C)cs2)cc1OC,i,i,i,i,i,nt
CCC(=O)N[C@H]1CC[C@H](CC(=O)NCc2cc(F)cc(F)c2)O[C@@H]1CO,nt,i,nt,nt,i,nt
N=c1n(CCO)c2ccccc2n1Cc1ccc(Cl)cc1,i,i,i,i,i,nt
COc1ccc(NC(=O)c2ccc3c(=O)n(Cc4ccco4)c(=S)[nH]c3c2)c(OC)c1,i,i,i,i,i,i
Cn1nccc1C(=O)N/N=C/c1ccccc1[N+](=O)[O-],i,i,i,i,i,41
O=C(Nc1cccc([N+](=O)[O-])c1)c1ccc([N+](=O)[O-])o1,i,i,nt,nt,i,i
c1ccc(-c2ccc(CN3C[C@@H]4C(c5ccccc5)C5(c6cccnc6)CC4(C5)[C@H]3c3ccccc3)cc2)cc1 (stereo partly specified),i,i,i,i,i,i
C[C@@H]1CN([C@@H](C)CO)C(=O)Cc2cc(NC(=O)C3CCCCC3)ccc2O[C@H]1CN(C)Cc1ccncc1,nt,i,nt,nt,i,nt
CC(=O)[C@H]1CC[C@H]2[C@@H]3CC=C4C[C@@H](OS(=O)(=O)O)CC[C@]4(C)[C@H]3CC[C@]12C,i,i,i,i,i,i
COc1ccc(CCNC(=O)COC(=O)/C=C/c2cc(OC)c(OC)c(OC)c2)cc1OC,i,i,i,i,i,i
COC(=O)[C@]12C(=O)NC[C@H](CN1c1ccc(Cl)c(C)c1)N2C,i,i,i,i,i,i
C(=C\c1nc(-c2cccnc2)no1)/c1ccccc1,i,i,i,i,i,48
Cc1ccc(-n2c(C)cc(C(=O)CSc3nnnn3C)c2C)cc1,i,i,i,i,i,63
O=C(c1ccc(F)cc1)c1cccc(C(=O)c2ccc(F)cc2)n1,i,i,i,i,i,i
Cc1ccc(/C=C2/SC(=S)N(c3ccc(S(=O)(=O)Nc4nccs4)cc3)C2=O)cc1,67,nt,?,nt,nt,i
Cn1nnc2sc3c(c2c1=O)CCCC3,i,i,i,i,i,i
C=CCOc1ccccc1/C=N/NC(=O)c1ccc(Cl)cc1Cl,i,i,i,i,i,i
COc1ccccc1C(=O)N/C(=C\c1cn(C)c2ccccc12)C(=O)N1CCOCC1,i,i,i,i,i,i
O=C(NCCc1ccccc1F)c1ccc2c(c1)OCCO2,84.7,i,88.4,i,i,i
